# Reference: PubChem BioAssay (NCATS)
# Inconclusive results are not listed. Values without a mark were called inactive. Calls of active or inactive are those of the source. Calls follow the shape of the dose curve; as a rule, active = well fitted cell-killing curve with a large enough effect; inconclusive = small, poorly fitted or top-dose-only effect, or effect the other way; inactive = no such curve, though single readings can be large or run the other way. Non-standard residues stand in square brackets, D forms with d. Residues, ends and D or L forms follow the SMILES beside them. *: point of attachment. Nva = CCC[C@H](N)C(=O)O; Cbz = O=C(OCc1ccccc1)*
# What was measured:
# [1] = Quantitative High-Throughput drug screen in 47 multiple myeloma cell lines against the NCATS MIPE library collection: KMS28PE_JCRB cell viability assay (AID 1918983); also: nearly all actives have a fitted effect of over 35% in size
# In short: (§1)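 Myeloma cells (500/well) treated with MIPE 4.0 compounds for 48 h at 37 °C, 5% CO2. Viability read as ATP via CellTiter-Glo luminescence after 5 min at RT; DMSO-only wells = 100%, media-only = 0% viability.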
# [2] = Quantitative High-Throughput drug screen in 47 multiple myeloma cell lines against the NCATS MIPE library collection: L363_DSMZ cell viability assay (AID 1918984); also: nearly all actives have a fitted effect of over 40% in size
# In short: as §1
# [3] = Quantitative High-Throughput drug screen in 47 multiple myeloma cell lines against the NCATS MIPE library collection: OCIMY5_PLB cell viability assay (AID 1918988); also: nearly all actives have a fitted effect of over 65% in size
# In short: as §1
# [4] = Quantitative High-Throughput drug screen in 47 multiple myeloma cell lines against the NCATS MIPE library collection: OPM1_PLB cell viability assay (AID 1918989); also: nearly all actives have a fitted effect of over 40% in size
# In short: as §1
# [5] = Quantitative High-Throughput drug screen in 47 multiple myeloma cell lines against the NCATS MIPE library collection: U266_ATCC cell viability assay (AID 1919864); also: nearly all actives have a fitted effect of over 35% in size
# In short: as §1
# [6] = Quantitative High-Throughput drug screen in 47 multiple myeloma cell lines against the NCATS MIPE library collection: XG6_PLB cell viability assay (AID 1919865); also: nearly all actives have a fitted effect of over 40% in size
# In short: as §1
# [7] = Quantitative High-Throughput drug screen in 47 multiple myeloma cell lines against the NCATS MIPE library collection: XG1_PLB cell viability assay (AID 1919866); also: nearly all actives have a fitted effect of over 35% in size
# In short: as §1
# [8] = Quantitative High-Throughput drug screen in 47 multiple myeloma cell lines against the NCATS MIPE library collection: UTMC2_PLB cell viability assay (AID 1919868); settings: CellTiter-Glo ATP luminescence, 48 h; viability (% of DMSO control): at 45.8 µM (top of the series); also: nearly all actives have a fitted effect of over 55% in size
# In short: as §1
# [9] = Quantitative High-Throughput drug screen in 47 multiple myeloma cell lines against the NCATS MIPE library collection: PE2_PLB cell viability assay (AID 1919869); also: nearly all actives have a fitted effect of over 35% in size
# In short: as §1
# [10] = Quantitative High-Throughput drug screen in 47 multiple myeloma cell lines against the NCATS MIPE library collection: PCM6_Riken cell viability assay (AID 1919870); also: nearly all actives have a fitted effect of over 30% in size
# In short: as §1
# [11] = Quantitative High-Throughput drug screen in 47 multiple myeloma cell lines against the NCATS MIPE library collection: RPMI8226_ATCC cell viability assay (AID 1919871); also: nearly all actives have a fitted effect of over 30% in size
# In short: as §1
# [12] = Quantitative High-Throughput drug screen in 47 multiple myeloma cell lines against the NCATS MIPE library collection: OPM2_DSMZ cell viability assay (AID 1919872); also: nearly all actives have a fitted effect of over 30% in size
# In short: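 qHTS of the MIPE 4.0 collection: 500 myeloma cells/well, 48 h drug exposure at 37C in 5% CO2, then CellTiter-Glo for 5 min at room temperature before luminescence reading.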
# [13] = Quantitative High-Throughput drug screen in 47 multiple myeloma cell lines against the NCATS MIPE library collection: KMS28BM_JCRB cell viability assay (AID 1919874); also: nearly all actives have a fitted effect of over 35% in size
# In short: as §1
# [14] = Quantitative High-Throughput drug screen in 47 multiple myeloma cell lines against the NCATS MIPE library collection: KMS34_JCRB cell viability assay (AID 1918985); also: nearly all actives have a fitted effect of over 40% in size
# In short: as §1
# [15] = Quantitative High-Throughput drug screen in 47 multiple myeloma cell lines against the NCATS MIPE library collection: OCIMY7_PLB cell viability assay (AID 1918987); settings: OCI-MY7 myeloma viability, CellTiter-Glo ATP, 48 h; viability (% of DMSO): at 45.8 µM (top of the series); also: nearly all actives have a fitted effect of over 65% in size
# In short: as §1
# [16] = Quantitative High-Throughput drug screen in 47 multiple myeloma cell lines against the NCATS MIPE library collection: SKMM1_PLB cell viability assay (AID 1919863); settings: SKMM1 myeloma viability, CellTiter-Glo ATP, 48 h; viability: hits give low values; also: nearly all actives have a fitted effect of over 35% in size
# In short: as §1
# [17] = Quantitative High-Throughput drug screen in 47 multiple myeloma cell lines against the NCATS MIPE library collection: VP6_DJ cell viability assay (AID 1919867); also: nearly all actives have a fitted effect of over 40% in size
# In short: as §1
# [18] = Quantitative High-Throughput drug screen in 47 multiple myeloma cell lines against the NCATS MIPE library collection: KMS11_JCRBsus cell viability assay (AID 1919873); also: nearly all actives have a fitted effect of over 50% in size
# In short: as §1
# Potency is read from the fitted curve at half-maximal effect.
SMILES,Potency [1],Potency [2],Potency [3],Potency [4],Potency [5],Potency [6],Potency [7],Potency [8],Potency [9],Potency [10],Potency [11],Potency [12],Potency [13],Potency [14],Potency [15],Potency [16],Potency [17],viability [16],Potency [18]
C[N+]1(C)[C@@H]2C[C@@H](OC(=O)C(O)(c3cccs3)c3cccs3)C[C@H]1[C@@H]1O[C@@H]12,inactive,inactive,inactive,inactive,inactive,inactive,inactive,inactive,inactive,inactive,inactive,inactive,inactive,–,–,–,–,–,–
CCC[C@@H](C=O)NC(=O)[C@H](CC(C)C)NC(=O)[C@H](CC(C)C)NC(=O)OCc1ccccc1 (Cbz-Leu-Leu-[Nva]-aldehyde),662 nM (active),–,935 nM (active),590 nM (active),372 nM (active),264 nM (active),372 nM (active),1480 nM (active),–,469 nM (active),1320 nM (active),–,187 nM (active),743 nM (active),372 nM (active),1870 nM (active),235 nM (active),–,–
CC(C=CC1=C(C)CCCC1(C)C)=CC=CC(C)=CC(=O)Nc1ccc(O)cc1,21500 nM (active),–,9590 nM (active),3400 nM (active),38200 nM (active),13600 nM (active),15200 nM (active),15200 nM (active),12100 nM (active),13600 nM (active),24100 nM (active),17100 nM (active),17100 nM (active),17100 nM (active),4290 nM (active),–,12100 nM (active),–,–
Cc1cc(C(=O)NOCCO)c(Nc2ccc(I)cc2F)n(C)c1=O,inactive,inactive,–,–,–,–,–,–,–,inactive,inactive,–,inactive,–,–,–,–,90.9%,–
Cc1cnc(Nc2ccc(CN3CCOCC3)cc2)nc1Nc1cccc(S(=O)(=O)NC(C)(C)C)c1,9350 nM (active),–,1870 nM (active),935 nM (active),7430 nM (active),1180 nM (active),935 nM (active),743 nM (active),1660 nM (active),–,4180 nM (active),4690 nM (active),4690 nM (active),2350 nM (active),526 nM (active),5260 nM (active),1320 nM (active),–,–
COc1cc(C)c(Sc2cnc(NC(=O)c3ccc(CNC(C)C(C)(C)C)cc3)s2)cc1C(=O)N1CCN(C(C)=O)CC1 (configuration not stated),9350 nM (active),–,16600 nM (active),16600 nM (active),14800 nM (active),14800 nM (active),–,3320 nM (active),14800 nM (active),18700 nM (active),16600 nM (active),20900 nM (active),13200 nM (active),14800 nM (active),3320 nM (active),20900 nM (active),8330 nM (active),–,–
N#Cc1c(NC(=O)c2cccc3ccccc23)sc2c1CCCC2,469 nM (active),–,187 nM (active),469 nM (active),–,148 nM (active),83.3 nM (active),418 nM (active),526 nM (active),296 nM (active),2640 nM (active),743 nM (active),–,296 nM (active),187 nM (active),–,296 nM (active),–,148 nM (active)
CO[C@@H]1[C@@H](O)[C@H](O)[C@@H](n2c3c(Cl)cccc3c3c4c(c5c6cccc(Cl)c6[nH]c5c32)C(=O)NC4=O)O[C@@H]1CO,1320 nM (active),–,2090 nM (active),2090 nM (active),1480 nM (active),74.3 nM (active),–,235 nM (active),1050 nM (active),–,2350 nM (active),5900 nM (active),935 nM (active),1320 nM (active),148 nM (active),–,662 nM (active),–,2960 nM (active)
c1coc(CNc2ncnc3nc[nH]c23)c1,inactive,11800 nM (active),2090 nM (active),–,inactive,inactive,inactive,inactive,–,–,–,inactive,inactive,–,–,–,18700 nM (active),–,inactive
CC[C@]12C=CCN3CC[C@@]4(c5cc([C@@]6(C(=O)OC)C[C@H]7C[C@@H](C(C)(F)F)CN(Cc8c6[nH]c6ccccc86)C7)c(OC)cc5N(C)[C@H]4[C@@](O)(C(=O)OC)[C@H]1OC(C)=O)[C@@H]32,4.7 nM (active),–,1.9 nM (active),16.6 nM (active),1660 nM (active),–,–,1 nM (active),–,10.5 nM (active),166 nM (active),11.8 nM (active),–,5.9 nM (active),1 nM (active),9.3 nM (active),–,–,2.6 nM (active)
CON=C(C(=O)N[C@@H]1C(=O)N2C(C(=O)O)=C(Cn3ccc(=N)n3CCO)CS[C@H]12)c1csc(N)n1,inactive,inactive,inactive,–,–,inactive,–,–,inactive,inactive,inactive,–,inactive,–,–,–,–,112%,inactive
Cc1cnn(C)c1C(=O)Nc1cc(Nc2ccc3c(C=Cc4ccccn4)n[nH]c3c2)ccc1F,29600 nM (active),4690 nM (active),–,4690 nM (active),20900 nM (active),5900 nM (active),4690 nM (active),10500 nM (active),2640 nM (active),4690 nM (active),26400 nM (active),18700 nM (active),20900 nM (active),–,–,20900 nM (active),10500 nM (active),–,11800 nM (active)
COc1cc(C)c(C=CC(C)=CC=CC(C)=CC(=O)O)c(C)c1C,inactive,inactive,–,–,inactive,inactive,inactive,–,–,–,1480 nM (active),inactive,inactive,–,–,–,–,–,inactive
CC(C)(C)[N+]([O-])=Cc1ccc(S(=O)(=O)O)cc1S(=O)(=O)O,inactive,inactive,inactive,inactive,–,inactive,inactive,–,inactive,–,inactive,inactive,–,–,–,–,inactive,115%,–
C[C@]12CCC(=O)C=C1[C@@H]1CC1[C@H]1[C@H]3[C@@H]4C[C@H]4[C@@]4(CCC(=O)O4)[C@@]3(C)CC[C@H]12 (some centres not stated),inactive,inactive,–,inactive,inactive,–,–,–,inactive,inactive,18700 nM (active),inactive,11800 nM (active),–,–,–,inactive,–,–
CCc1nc(-c2cccc(C)c2)c(-c2ccnc(NC(=O)c3ccccc3)c2)s1,20900 nM (active),inactive,–,13200 nM (active),–,20900 nM (active),–,23500 nM (active),13200 nM (active),–,–,18700 nM (active),–,–,–,7430 nM (active),–,–,20900 nM (active)
FC(F)c1nc2ccccc2n1-c1nc(N2CCOCC2)nc(N2CCOCC2)n1,418 nM (active),–,1320 nM (active),469 nM (active),–,590 nM (active),–,118 nM (active),372 nM (active),–,296 nM (active),2090 nM (active),–,1320 nM (active),372 nM (active),1480 nM (active),132 nM (active),–,–
Oc1cc2c(cc1O)C1c3ccc(O)c(O)c3OCC1(O)C2 (configuration not stated),inactive,–,–,inactive,inactive,inactive,inactive,–,20900 nM (active),–,inactive,inactive,inactive,inactive,inactive,–,–,120%,inactive
O=C(NNC(=O)c1ccc(CNS(=O)(=O)c2ccc(F)c(Cl)c2)cc1)c1ccccc1,inactive,–,inactive,–,inactive,inactive,–,inactive,inactive,inactive,inactive,inactive,inactive,inactive,–,–,inactive,126%,inactive
